# PubChem BioAssay (NCATS)
# Records with an inconclusive call do not appear. Unmarked numbers belong to inactive results. Active and inactive are the calls of the source. The call rests on the fitted dose curve; in most records, active means well fitted curve in the direction sought with a large enough effect; inconclusive means small, poorly fitted or top-dose-only effect, or another doubt; inactive means no such curve, though single readings can be large; an effect the other way counts as inactive or inconclusive.
# How the values were obtained:
# [1] = BET inhibitor-based combinations targeting novel dependencies in MECOM-rearranged (r) AML: SET-2 cell line (AID 2202231); settings: SET-2 AML cells viability, CellTiter-Glo luminescence, 48 h; viability: stronger effect = lower value, concentration not given here; further: nearly all actives have a fitted effect of over 35% in size; further: potency means the concentration at half of the fitted maximal effect;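 on viability: plate controls were DMSO treated cells for no effect and wells without cells for full effect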
# Outline: (§1)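 Each compound was tested at eleven concentrations on cells seeded at 500/well. After two days' incubation, ATP-based luminescence reported viability; responses relative to DMSO and blank wells yielded AUC and cell-line-centred Z-AUC.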
# [2] = BET inhibitor-based combinations targeting novel dependencies in MECOM-rearranged (r) AML: OCI-AML3 cell line (AID 2202232); settings: CellTiter-Glo luminescence, 48 h; Potency: OCI-AML3 viability; series mostly up to 46 µM; further: nearly all actives have a fitted effect of over 35% in size; further: potency means the concentration at half of the fitted maximal effect
# Outline: as §1
# [3] = BET inhibitor-based combinations targeting novel dependencies in MECOM-rearranged (r) AML: HNT-34 cell line (AID 2202234); settings: HNT-34 AML viability, CellTiter-Glo luminescence, 48 h; series mostly up to 46 µM; further: nearly all actives have a fitted effect of over 35% in size; further: potency means the concentration at half of the fitted maximal effect
# Outline: (§2)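 First, 500 cells per well were seeded; next, drugs were pinned as 11-point doses; then plates sat 48 hr in the incubator; finally CellTiter-Glo was added and luminescence read, with AUC and Z-AUC computed.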
# [4] = BET inhibitor-based combinations targeting novel dependencies in MECOM-rearranged (r) AML: UCSD-AML1 cell line (AID 2202235); settings: UCSD-AML1 AML cells viability, CellTiter-Glo, 48 h; series mostly up to 46 µM; further: nearly all actives have a fitted effect of over 40% in size; further: potency means the concentration at half of the fitted maximal effect
# Outline: as §2
# [5] = BET inhibitor-based combinations targeting novel dependencies in MECOM-rearranged (r) AML: AML-191 cell line (AID 2202236; further: nearly all actives have a fitted effect of over 35% in size; further: potency means the concentration at half of the fitted maximal effect); settings: AML-191 viability, CellTiter-Glo luminescence, 48 h; series mostly up to 46 µM
# Outline: as §1
# [6] = BET inhibitor-based combinations targeting novel dependencies in MECOM-rearranged (r) AML: AML-194 cell line (AID 2202237; further: nearly all actives have a fitted effect of over 40% in size; further: potency means the concentration at half of the fitted maximal effect); settings: AML-194 (MECOM-r AML) viability, CellTiter-Glo, 48 h; series mostly up to 46 µM
# Outline: as §1
# [7] = BET inhibitor-based combinations targeting novel dependencies in MECOM-rearranged (r) AML: MV-4-11 cell line (AID 2202233); settings: MV-4-11 AML viability, CellTiter-Glo luminescence, 48 h; series mostly up to 46 µM; further: nearly all actives have a fitted effect of over 45% in size; further: potency means the concentration at half of the fitted maximal effect
# Outline: as §2
# [8] = molecular target: Retinaldehyde dehydrogenase 3 (Homo sapiens) (UniProt P47895); assay: qHTS for Inhibitors of the Aldehyde Dehydrogenase Family (ALDH1A3) Primary screen (AID 2061315); settings: ALDH inhibition qHTS; series mostly up to 56 µM;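 further: plate controls were DMSO vehicle for no effect and reference inhibitor for full effect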
compound,measurement,setting,value
NC(=O)c1cccc(-c2cccc(OC(=O)NC3CCCCC3)c2)c1,viability,[1],103%
same,Potency,[2],inactive
same,Potency,[3],inactive
same,Potency,[4],inactive
same,Potency,[5],inactive
same,Potency,[6],inactive
Cn1c(=O)c(F)c(Nc2ccc(I)cc2F)c2c(=O)n(C[C@@H](O)CO)cnc21,Potency,[1],16.6 µM (active)
same,Potency,[2],0.0059 µM (active)
same,Potency,[3],0.0833 µM (active)
same,Potency,[4],1.32 µM (active)
N#CC1(c2ccc(NC(=O)c3cccnc3NCc3ccncc3)cc2)CCCC1,Potency,[2],inactive
same,Potency,[4],inactive
same,Potency,[5],inactive
same,Potency,[6],inactive
CC[C@H](C)n1cc(C)c2c(C(=O)NCc3c(C)cc(C)[nH]c3=O)cc(-c3ccc(N4CCNCC4)nc3)cc21,Potency,[7],18.6 µM (active)
O=C(O)c1cn(-c2ccc(F)cc2)c2cc(N3CCNCC3)c(F)cc2c1=O,viability,[1],96.6%
same,Potency,[2],inactive
same,Potency,[7],inactive
same,Potency,[3],inactive
same,Potency,[4],inactive
same,Potency,[6],inactive
CC(=O)OC[C@@]12C(=O)C[C@@H](C)[C@]3(C[C@@H](c4ccoc4)O[C@H]3OC(C)=O)[C@H]1CCC[C@]21CO1,Potency,[8],inactive
NS(=O)(=O)c1cccc2c1C(=O)c1cccc(O)c1C2=O,Potency,[1],2.95 µM (active)
same,Potency,[2],1.66 µM (active)
same,Potency,[7],0.332 µM (active)
same,Potency,[3],1.86 µM (active)
same,Potency,[4],2.09 µM (active)
same,Potency,[5],2.35 µM (active)
same,Potency,[6],2.63 µM (active)
CCc1ccc(OCc2ccccc2C(=O)Nc2ccc3nc(C)cc(N)c3c2)cc1,Potency,[1],6.61 µM (active)
same,Potency,[2],8.33 µM (active)
same,Potency,[7],5.9 µM (active)
same,Potency,[3],4.17 µM (active)
same,Potency,[4],7.42 µM (active)
same,Potency,[5],7.42 µM (active)
same,Potency,[6],6.61 µM (active)
CCN(CC)CCCCNc1ncc2c(n1)N(C)C(=O)N(c1c(Cl)c(OC)cc(OC)c1Cl)C2,Potency,[1],18.6 µM (active)
same,Potency,[7],14.8 µM (active)
same,Potency,[3],10.5 µM (active)
